# Source: PubChem BioAssay (Tox21)
# Inconclusive results are not listed. Where a call stands in place of a potency, no number is given. Active and inactive are the calls of the source. Calls follow the shape of the dose curve; as a rule, active = well fitted cell-killing curve with a large enough effect in the repeat runs; inconclusive = weak or mixed curves, or effect the other way; inactive = no such curve, though single readings can be large or run the other way.
# Test: qHTS assay for identifying genotoxic compounds that show differential cytotoxicity against isogenic chicken DT40 cell lines with known DNA damage response pathways - wild type cell line (AID 743012); also: nearly all actives have a fitted effect of over 60% in size
# Details: DT40 wild type chicken cells viability, CellTiter-Glo, 40 h; series mostly up to 68.4 µM
# Excerpt: U.S. Tox21 Program National Center for Advancing Translational Sciences [NCATS] NIH Chemical Genomics Center [NCGC] U.S. Environmental Protection Agency [EPA] National Institutes of Environmental Health Sciences [NIEHS] National Toxicology Program [NTP] U.S. Food and Drug Administration [FDA] Tox21 Assay Overview: DNA repair pathways play a critical role in cellular homeostasis by repairing DNA damage induced by endogenous processes and xenobiotics. Isogenic chicken DT40 cell lines deficient in different DNA repair pathways can be used to identify genotoxic compounds and aid in characterizing the nature of the DNA damage induced. Two DNA repair-deficient cell lines with disrupted genes, Rad54/Ku70 or Rev3, were used to screen the Tox21 10K compound library. Possible genotoxicity was based on the presence of a significant increase in cytotoxicity in one or more of the DNA repair-deficient cell lines compared to that observed in the parental DNA repair-proficient cell line. CellTiter Glo viability assay (Promega, Madison, WI) was used to measure cell viability in these cells after compound treatment. This assay includes the data from the wild type cell line.
# Tox21 Assay Protocol Summary: 300 DT40 wild type cells in 5 uL/well were dispensed into white, solid-bottom 1536-well plates using a Multidrop Combi (ThermoFisher Scientific, Waltham, MA) dispenser. After the assay plates were incubated at 37 C/5% CO2 for approximately 0.5 hour, 23 nL of compounds dissolved in DMSO, positive controls or DMSO only was transferred into the assay plate by a pintool work station (Kalypsys, San Diego, CA). The assay plates were incubated at 37 C/5% CO2 for 40 hours. After 5 uL per well of CellTiter-Glo reagent was added into each well of the assay plates, the plates were incubated for 30 min at room temperature and the luminescence intensity of the plates was measured using a ViewLux (PerkinElmer, Shelton, CT) plate reader.
# Potency is read from the fitted curve at half-maximal effect.
row,Compound,Potency
1,CC1=NN(c2cc(Cl)c(S(=O)(=O)O)cc2Cl)C(=O)C1N=Nc1ccc(S(=O)(=O)O)cc1 (stereo not given),inactive
2,CCCCCCCCCCCCOCCOS(=O)(=O)O,inactive
3,c1ccc(CN(CC2=NCCN2)c2ccccc2)cc1,29.8 µM (active)
4,Cc1ccc([N+](=O)[O-])cc1Cl,inactive
5,CCCOCCC,inactive
6,Cn1cnc2c(F)c(Nc3ccc(Br)cc3Cl)c(C(=O)NOCCO)cc21,inactive
7,COc1nc(C)nc(NC(=O)NS(=O)(=O)c2ccccc2OCCCl)n1,inactive
8,CC(=O)Nc1ccc(C)c(Cl)c1,inactive
9,CC(=O)OC1C2(C)CCC(C2)C1(C)C (stereo not given),inactive
10,CCOc1ccccc1N,inactive
11,CC1=C(CC(=O)O)c2cc(F)ccc2/C1=C\c1ccc(S(C)(=O)=O)cc1,inactive
12,OCc1ccccc1O,inactive
13,N#Cc1ccc(C(c2ccc(C#N)cc2)n2cncn2)cc1,inactive
14,CN1CCN(C2=Nc3cc(F)ccc3Cc3ccccc32)CC1,11.9 µM (active)
15,CCCCCCCCCC/C=C/C#N,inactive
16,COc1cc(C)ccc1C(C)C,inactive
17,Nc1cccc(S(=O)(=O)O)c1,inactive
18,Nc1ccc2ccccc2c1S(=O)(=O)O,inactive
19,CC(C)OC(C)C,inactive
20,CCCCNCCCC,inactive

row,Compound,Potency
1,FC(F)(F)c1ccccc1,inactive
2,CCN[C@H]1CN(CCCOC)S(=O)(=O)c2sc(S(N)(=O)=O)cc21,inactive
3,CC1=C2[C@H](/C=C(\C)C(=O)O)CC[C@@H](C)[C@H]2CC1,inactive
4,CCCCCCCCCC#N,inactive
5,Cc1c(-c2ccccc2)oc2c(C(=O)OCCN3CCCCC3)cccc2c1=O,inactive
6,O=C(O)C(=O)Cc1c[nH]c2ccccc12,inactive
7,CCNCCO,inactive
8,ClC(Cl)Cl,inactive
9,O=C(O)CN(CCN(CC(=O)O)CC(=O)O)CCN(CC(=O)O)CC(=O)O,18.8 µM (active)
10,C[C@@H]1CN(c2c(F)c(F)c3c(=O)c(C(=O)O)cn(C4CC4)c3c2F)C[C@H](C)N1,inactive
11,Cc1ccc(C(C)C)cc1O,inactive
12,OCCN(CCO)CCN(CCO)CCO,inactive
13,OCCN1CCN(CCO)CC1,inactive
14,CC1CN(c2ccccc2)NC1=O (stereo not given),inactive
15,CC(C)CCCCCCc1ccc(OCCOCCO)cc1,inactive
16,CC/C=C\CCOC(=O)C(C)C,inactive
17,CCCCCCC,inactive
18,CC1=CC(=O)CC(C)(C)C1=O,inactive
19,Cc1ccc([N+](=O)[O-])c(N)c1,inactive
20,NNS(=O)(=O)c1ccc(Oc2ccc(S(=O)(=O)NN)cc2)cc1,inactive
